Laboratory results: PubChem BioAssay

Tested on: Chordin-like protein 2 (CHRDL2)
Experiment: CHRDL2 small-molecule binders, primary screen, biochemical, small-molecule microarray, 635 nm fluorescence (AID 1126);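 further: printed compound slides probed with Chrdl2 protein at 4 µg/mL for 1 h at 4 C; score merges 667 nm emission intensity with signal to noise over three replicate slides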
Details: small-molecule microarray binding, fluorescence 635 nm; higher = more signal

Structure (SMILES) | composite z-score
CN1C(=O)C2C=CC(C(O)c3ccc(F)cc3)N(N(c3ccccc3)c3ccccc3)C2C1=O (stereo not drawn) | -0.69
Cc1ccc(S[C@]2(C(=O)O)CC(=O)N(Cc3ccccc3C(F)(F)F)[C@@H]2c2ccc(CO)cc2I)cc1 | -0.673
C[N+](C)(C)CCCC[C@@H]1NC(=O)[C@@H]2C[C@H](C(=O)NCCCCCN)[C@H](c3ccc(O)cc3)N2C1=O | 0.248
COCCOC(=O)N1C(=O)[C@@]2(c3cc(C#CCCO)ccc31)[C@H](c1ccc(O)cc1)N1[C@H](c3ccccc3)[C@H](c3ccccc3)OC(=O)[C@H]1[C@@H]2C(=O)N1CCN(c2ncccn2)CC1 | 0.677
O=C(CS)NCCCCCNC(=O)[C@@H]1C[C@@H]2C(=O)NCC(=O)N2[C@@H]1c1ccc(O)cc1 | 0.616
O=C1C2C=CC(C(O)C=Cc3ccc([N+](=O)[O-])cc3)N(n3cnnc3)C2C(=O)N1Cc1ccccc1 (stereo not drawn) | 0.682
C=C(/C(=C/C[C@H](OC(=O)c1ccncc1)c1ccc(OCCO)cc1)c1cc(C(=O)OC)ccc1OC)C(C)C | -0.0985
CN(C)CCCC[C@@H]1NC(=O)[C@H]2C[C@@H](C(=O)NCCCCCN)[C@@H](c3cccc(OCCO)c3)N2C1=O | 0.402
CCCNC(=O)[C@@H]1c2ccccc2C(=O)N(Cc2ccccc2OC)[C@H]1c1ccc(CO)cc1 | -0.0218
Cc1ccc(S[C@]2(C(=O)O)CC(=O)N(C(C)C)[C@@H]2c2ccc(CO)cc2)cc1 | -0.215
COCCCNC(=O)[C@@]1(CCS(=O)(=O)c2ccccc2)N=C(c2ccc(OCCCO)cc2)O[C@H]1c1ccccc1N=[N+]=[N-] | -0.154
C=CC[C@@]1(C(=O)N2CCCCC2)N=C(c2ccc(OCCCO)cc2)O[C@@H]1c1ccccc1CN=[N+]=[N-] | -0.602
C#CCN1[C@@H](Cc2ccc(O)cc2)C(=O)O[C@H](Cc2ccccc2)[C@@H]1/C=C/C1CC1 | 0.498
OCC1C=C(/C=C/c2ccccc2)CN1Cc1ccccc1Br (stereo not drawn) | 0.402
COc1ccc(C(=O)Nc2ccc(CN3C(=O)[C@]4(O[C@H](CC(=O)N5CCC[C@H]5CO)[C@@H]([Si](C)(C)c5ccc(OC)cc5)[C@@H]4C)c4ccccc43)cc2)cc1 | 0.666
CO[C@H]1O[C@H](CO)[C@@H](OC(=O)Nc2ccccc2-c2ccccc2)[C@H](OC(=O)Nc2ccccc2-c2ccccc2)[C@@H]1OC(=O)Nc1ccccc1-c1ccccc1 | 0.332
O=C1C[C@@](C(=O)NCc2ccccc2)(c2ccc([N+](=O)[O-])cc2)[C@@H](c2ccc(CO)cc2)N1CC12CC3CC(CC(C3)C1)C2 | 0.119
C=C(CCCC)/C(=C/C[C@H](OC(C)=O)c1ccc(OCCO)cc1)c1cnc2ccccc2c1 | 1.05
COC(=O)[C@]1(Cc2ccccc2)N=C(c2ccc(OCCCO)cc2)O[C@@H]1c1ccccc1N=[N+]=[N-] | 0.315
COC(=O)C(CC#Cc1ccc2c(c1)[C@]1(C(=O)N2)[C@H](c2ccc(O)cc2)N2[C@H](c3ccccc3)[C@H](c3ccccc3)OC(=O)[C@H]2[C@@H]1C(=O)N1CCN(c2ncccn2)CC1)C(=O)OC | 0.0801
CO[C@H]1O[C@H](CO)[C@@H](OC(=O)Nc2ccc(Br)cc2)[C@@H]2OC(=O)[C@H](Cc3cccc(Br)c3)C/C=C/C[C@@H](Cc3cccc(Br)c3)C(=O)O[C@@H]12 | 0.0113
COCCOC(=O)N1C(=O)[C@@]2(c3cc(C#CC4(O)CCCCCC4)ccc31)[C@H](c1ccccc1OCCO)N1[C@H](c3ccccc3)[C@H](c3ccccc3)OC(=O)[C@H]1[C@@H]2C(=O)N1CCc2cc(OC)c(OC)cc2C1 | -0.225
[N-]=[N+]=NCc1ccccc1[C@H]1OC(c2ccc(OCCCO)cc2)=N[C@@]1(Cc1ccccc1)C(=O)N1CCCCC1 | -0.237
COCCOC(=O)N1C(=O)[C@@]2(c3cc(C#CC4=CCCCC4)ccc31)[C@H](c1ccc(OCCO)cc1)N1[C@H](c3ccccc3)[C@H](c3ccccc3)OC(=O)[C@H]1[C@@H]2C(=O)N1CCc2cc(OC)c(OC)cc2C1 | 0.839
COCC(=C=CC[C@H](O)c1cccc(OCCO)c1)CCO | 0.247
C=CC[C@]1(C(=O)NCc2ccccc2)N=C(c2ccc(OCCCO)cc2)O[C@H]1c1ccccc1CN=[N+]=[N-] | -0.329
C=C(CCCC)C(=O)CC[C@@H](OC(C)=O)c1ccc(CO)o1 | 0.869
COc1ccc(C(=O)Nc2cccc(CN3C(=O)[C@]4(O[C@H](CCn5cc(CCO)nn5)[C@@H]([Si](C)(C)c5ccc(OC)cc5)[C@@H]4C)c4ccccc43)c2)cc1 | 0.306
